From the supplement of paper PMC6555819

test system: VDR:RXRa (NR concentration 270 nM, RXRa partner concentration 90 nM); assay: PBM binding z-score (relative to random genomic background probes); higher = stronger binding; sequences stand for … in GC…GCGATTGACAGCGTAGAATGAAGG
Procedure: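 Protein-binding microarray (Agilent 4x180K custom design, double-stranded 60-nt probes: 5' GC cap, 34-nt variable region, 24-nt constant primer region; full probe sequence given). Purified or IVT nuclear receptor:RXRα heterodimers (3:1 NR:RXRα, mostly 270:90 nM) or homodimers were incubated for 1 h in PBS with 2% milk and no ligand, then detected with Alexa488 antibodies. Fluorescence from o1-orientation probes (~5 replicates averaged) was converted to z-scores against 500 random hg19 background probes. Variable regions are seed direct-repeat (DR0–DR5) sites, all their single-nucleotide variants and half-site ablations.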

| Sequence | PBM binding z-score |
| --- | --- |
| AATACAGGGTCAGCGTAGGCCAGAGTACGCACAG | 3.44 |
| ACAGACAGCTGAGTGAAGGTAACTCAGCTGGACG | -0.322 |
| TGAATGAGGTTATAAGACCAGGGAACGTTGCAAA | 0.916 |
| ATCTCTAGGTAACGTTCAGTGAAAGATCGATAGA | 0.101 |
| CTCGAAAGGTCGTGCTCAGGTGAGCATACCAAAC | 3.27 |
| CTCGAAGGGTCGGTTGAGGTGAGTATACGGATAA | 1.25 |
| ATCTCTAGGTAACAAGTTCAGCGAAAGAGAGGAC | 2.45 |
| AGAATGAGGTTACCAAAGATCCGGGAAACGCTTG | 1.16 |
| CGACCAAGGTCAATGCTAGGTCAGTGAAAGCATT | 4.69 |
| GGAACGAGGGCAAAGTTGACAGCATCTGTCGACG | 1.6 |
| CTCGAAAGGTCGGTTGAGATGAGTATACGGATAA | 0.961 |
| GCAGACAGCTGAAACGCAGGTAACTCAGGGTGGC | -0.826 |
| TCTATTAGTTGATTAGGGCTACCGAAACAGCGGA | 0.473 |
| ACTAGTTGGTCAGGTGAGGTCACACACAATTCGG | 4.8 |
| TCTTGTAGATCAAGCAGGTCAAGAAAGCCTGAGT | 2.28 |
| TCTGGTAGATCAATAGAGGTTAAGAAAGTGCGCT | 1.87 |
| TTATATAGGTAATACAGGTGAAAGTCGGCATCTA | 0.727 |
| CCTAGTTGGTCCAGGTCACACACGCTATAGGTAC | 2.54 |
| GCTCGGAGGACAAGGTTAGAGCTTTGTCCGTAGA | -0.341 |
| ATCGAAAGGTCGTGCGGTGAGTATACAGAAAGGC | 3.46 |

| Sequence | PBM binding z-score |
| --- | --- |
| ATCTCTAGGTAACCAAGATCAGTGAATGCCGAAC | 0.294 |
| ATCTCTAGGTAAGACTCAGTTCAGTGATGAACGC | 0.927 |
| ATCGAAAGGTCGAGGTGAGTATTGAGAAAGGGAA | 2.46 |
| ATCTCTAGGTAAAACTTCAGTGAATCCCGAGGAT | -0.0846 |
| CGAACGAGGGCATGAGTTGATATCAAATGCCGAT | 1.44 |
| GATACAGGGTCAAGGCCAAAGTACGCGTATTGAT | 4.44 |
| ATCTCTAGGTAAAGATAGGTCAGTGAATGCAAAT | 1.13 |
| AGAATGAGGTTAAGATCTGGGAAACAGAATACAT | 1.13 |
| ACTAGCAGGCCAAGTTTGTGTCACTCAAACAAAG | -0.313 |
| ACTAGCAGGCCACGTTTGGGTCACTCAAACAAAG | 0.312 |
| CCTTACGGGTCAAAGTTATAGCACGGGTGGTACG | 3.54 |
| GATACAGGGTCAAGGCCAGAGTGCGCGTATTGAT | 4.23 |
| TGAATGTGGTTAAAGATCAGGGAACGTGGCGTCG | -0.219 |
| CCTTGGAGGACAACAGGAGGTCAGAGCTGCCAGA | 1.99 |
| TCATATAGGTAAATGCTGGGTGAAAGTCCGATCT | 0.641 |
| CCTAGCAGGCCAATCTGGGTCACTCACGGCTTGA | 0.411 |
| TCAGACAGGTGAAGGTAACTCAGGTACGCAGTCG | 0.943 |
| CAGCCTAGGTCAGGACCAGTATAGGAGGAACGTT | 0.522 |
| TAGCCCAGGTCATGGGCCAGTATACCACGCGAAC | 2.64 |
| CCTAGCAGGCCAGGGTGACTCAAGCATTTCGCTT | -0.639 |
